Test results from the supplement of paper PMC10037445.
The full ranking holds about 2,900 compounds; the median of “IRF Lucia reporter activity, fold change vs agonist alone” is about 0.9, and the highest 2% start at about 2.8. The list comes from a sample in which the highest values are over-represented; it also holds similar structures and randomly drawn compounds.

Legend:
RAW-Dual [1] = assay: IRF Lucia reporter activity, fold change vs agonist alone; cytotoxicity flag (confluency mask): cytotoxic (confluency <70% of control); higher = enhanced IRF activity
In short: (§1)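 Cytotoxic wells were those whose IncuCyte confluency was below 70% of agonist controls in both mask sets. The cells were RAW-Dual macrophages at 50,000 cells/well in DMEM on 384-well plates, dosed with 50 nL of library stock by pin tool, stimulated with a PRR agonist 1 h later, and kept at 37 °C, 5% CO2 for 20 hours. IRF and NF-κB reporter activity, as fold change over agonist-alone wells, came from supernatant read by QuantiLuc luminescence and QuantiBlue absorbance, respectively.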

RAW-Dual [2] = assay: IRF Lucia reporter activity, fold change vs agonist alone; higher = enhanced IRF activity; details: agonist: MPLA (TLR4) […]
In short: as §1

RAW-Dual [3] = assay: IRF Lucia reporter activity, fold change vs agonist alone; cytotoxicity flag (confluency mask): not cytotoxic; higher = enhanced IRF activity
In short: as §1

[4] = agonist: 3'3'-cGAMP (STING) 10 ug/mL
[5] = library stock concentration (final ~1000-fold dilution): 10 mM, cytotoxicity flag (confluency mask): not cytotoxic

COc1cc2c(cc1O)CCC1C2CCC2(C)C(O)CCC12 (configuration not stated) (library stock concentration (final ~1000-fold dilution): 10 mM)
IRF Lucia reporter activity (RAW-Dual [1]; [4]): 0.205
IRF Lucia reporter activity (RAW-Dual [1]; agonist: LPS (TLR4) 0.1 ug/mL): 1.03

COc1cc2c(cc1O)CCC1C2CCC2(C)C(O)CCC12 (configuration not stated)
IRF Lucia reporter activity (RAW-Dual [2]; library stock concentration (final ~1000-fold dilution): 10 mM, cytotoxicity flag (confluency mask): cytotoxic (confluency <70% of control)): 1.31

Cc1cc(C(=O)NOCCO)c(Nc2ccc(I)cc2F)n(C)c1=O
IRF Lucia reporter activity (RAW-Dual [2]; [5]): 2.81

O=C(NOCC(O)CO)c1cc(Br)c(F)c(F)c1Nc1ccc(I)cc1F (configuration not stated) (library stock concentration (final ~1000-fold dilution): 10 mM)
IRF Lucia reporter activity (RAW-Dual [3]; [4]): 0.713
IRF Lucia reporter activity (RAW-Dual [3]; agonist: LPS (TLR4) 0.1 ug/mL): 2.11

O=C(NOCC1CC1)c1ccc(F)c(F)c1Nc1ccc(I)cc1Cl
IRF Lucia reporter activity (RAW-Dual [2]; [5]): 2.05

O=C(NOCC(O)CO)c1ccc(F)c(F)c1Nc1ccc(I)cc1F (configuration not stated)
IRF Lucia reporter activity (RAW-Dual [2]; [5]): 3.52

O=C(NOCCO)c1ccc2cncn2c1Nc1ccc(I)cc1F
IRF Lucia reporter activity (RAW-Dual [2]; [5]): 3.27

Cn1c(=O)c(F)c(Nc2ccc(I)cc2F)c2c(=O)n(CC(O)CO)cnc21 (configuration not stated)
IRF Lucia reporter activity (RAW-Dual [2]; [5]): 1.23

O=C(NOCCO)c1ccc2cncn2c1Nc1ccc(I)cc1F (library stock concentration (final ~1000-fold dilution): 10 mM)
IRF Lucia reporter activity (RAW-Dual [3]; [4]): 0.814
IRF Lucia reporter activity (RAW-Dual [3]; agonist: LPS (TLR4) 0.1 ug/mL): 3.65

Cn1c(=O)c(F)c(Nc2ccc(I)cc2F)c2c(=O)n(CC(O)CO)cnc21 (configuration not stated) (library stock concentration (final ~1000-fold dilution): 10 mM)
IRF Lucia reporter activity (RAW-Dual [3]; [4]): 0.517
IRF Lucia reporter activity (RAW-Dual [3]; agonist: LPS (TLR4) 0.1 ug/mL): 0.819

Cc1cc(C(=O)NOCCO)c(Nc2ccc(I)cc2F)n(C)c1=O (library stock concentration (final ~1000-fold dilution): 10 mM)
IRF Lucia reporter activity (RAW-Dual [3]; [4]): 0.824
IRF Lucia reporter activity (RAW-Dual [3]; agonist: LPS (TLR4) 0.1 ug/mL): 2.13

O=C(NOCC(O)CO)c1cc(Br)c(F)c(F)c1Nc1ccc(I)cc1F (configuration not stated)
IRF Lucia reporter activity (RAW-Dual [2]; [5]): 2.39

O=C(NOCC1CC1)c1ccc(F)c(F)c1Nc1ccc(I)cc1Cl (library stock concentration (final ~1000-fold dilution): 10 mM)
IRF Lucia reporter activity (RAW-Dual [3]; [4]): 0.525
IRF Lucia reporter activity (RAW-Dual [3]; agonist: LPS (TLR4) 0.1 ug/mL): 2.5

O=C(NOCC(O)CO)c1ccc(F)c(F)c1Nc1ccc(I)cc1F (configuration not stated) (library stock concentration (final ~1000-fold dilution): 10 mM)
IRF Lucia reporter activity (RAW-Dual [3]; [4]): 0.903
IRF Lucia reporter activity (RAW-Dual [3]; agonist: LPS (TLR4) 0.1 ug/mL): 3.61

Br.Br.Br.Br.Br.Br.c1ccc(CNCc2ccc(CN3CCCNCCNCCCNCC3)cc2)nc1
IRF Lucia reporter activity (RAW-Dual [2]; library stock concentration (final ~1000-fold dilution): 10 mM water, cytotoxicity flag (confluency mask): not cytotoxic): 1.35

Br.Br.Br.Br.Br.Br.c1ccc(CNCc2ccc(CN3CCCNCCNCCCNCC3)cc2)nc1 (library stock concentration (final ~1000-fold dilution): 10 mM water)
IRF Lucia reporter activity (RAW-Dual [3]; [4]): 1.07
IRF Lucia reporter activity (RAW-Dual [3]; agonist: LPS (TLR4) 0.1 ug/mL): 0.886

COc1cc2ccc(=O)oc2c(OC)c1O (library stock concentration (final ~1000-fold dilution): .1 mM)
IRF Lucia reporter activity (RAW-Dual [3]; [4]): 1.07
IRF Lucia reporter activity (RAW-Dual [3]; agonist: LPS (TLR4) 0.1 ug/mL): 0.255

NC1=NC2(c3cc(NC(=O)c4ccc(F)cn4)ccc3F)COCC2CS1 (configuration not stated) (library stock concentration (final ~1000-fold dilution): 10 mM)
IRF Lucia reporter activity (RAW-Dual [3]; [4]): 1.08
IRF Lucia reporter activity (RAW-Dual [3]; agonist: LPS (TLR4) 0.1 ug/mL): 0.998

NC1=NC2(c3cc(NC(=O)c4ccc(F)cn4)ccc3F)COCC2CS1 (configuration not stated)
IRF Lucia reporter activity (RAW-Dual [2]; [5]): 1.04

Cn1cc(-c2cc3c(-c4ccc(CNC(=O)c5noc(C(C)(C)C)n5)c(F)c4)ncnc3[nH]2)cn1 (library stock concentration (final ~1000-fold dilution): 10 mM)
IRF Lucia reporter activity (RAW-Dual [3]; [4]): 0.039
IRF Lucia reporter activity (RAW-Dual [3]; agonist: LPS (TLR4) 0.1 ug/mL): 0.396

Cc1nnc(SCC2=C(C(=O)O)N3C(=O)C(NC(=O)Cn4cnnn4)C3SC2)s1 (configuration not stated) (library stock concentration (final ~1000-fold dilution): 10 mM)
IRF Lucia reporter activity (RAW-Dual [3]; [4]): 1.08
IRF Lucia reporter activity (RAW-Dual [3]; agonist: LPS (TLR4) 0.1 ug/mL): 1.26

Cc1nnc(SCC2=C(C(=O)O)N3C(=O)C(NC(=O)Cn4cnnn4)C3SC2)s1 (configuration not stated)
IRF Lucia reporter activity (RAW-Dual [2]; [5]): 1.07

Cc1ccsc1C(=CCCN1CCCC(C(=O)O)C1)c1sccc1C (configuration not stated) (library stock concentration (final ~1000-fold dilution): 10 mM)
IRF Lucia reporter activity (RAW-Dual [3]; [4]): 0.964
IRF Lucia reporter activity (RAW-Dual [3]; agonist: LPS (TLR4) 0.1 ug/mL): 1.29

Cc1ccsc1C(=CCCN1CCCC(C(=O)O)C1)c1sccc1C (configuration not stated)
IRF Lucia reporter activity (RAW-Dual [2]; [5]): 1

COC1CC2CCC(C)C(O)(O2)C(=O)C(=O)N2CCCCC2C(=O)OC(C(C)CC2CCC(OP(C)(C)=O)C(OC)C2)CC(=O)C(C)C=C(C)C(O)C(OC)C(=O)C(C)CC(C)C=CC=CC=C1C (configuration not stated) (library stock concentration (final ~1000-fold dilution): 10 mM)
IRF Lucia reporter activity (RAW-Dual [3]; [4]): 1.03
IRF Lucia reporter activity (RAW-Dual [3]; agonist: LPS (TLR4) 0.1 ug/mL): 1.6

COC1CC2CCC(C)C(O)(O2)C(=O)C(=O)N2CCCCC2C(=O)OC(C(C)CC2CCC(O)C(OC)C2)CC(=O)C(C)C=C(C)C(O)C(OC)C(=O)C(C)CC(C)C=CC=CC=C1C (configuration not stated) (library stock concentration (final ~1000-fold dilution): .1 mM)
IRF Lucia reporter activity (RAW-Dual [3]; [4]): 0.922
IRF Lucia reporter activity (RAW-Dual [3]; agonist: LPS (TLR4) 0.1 ug/mL): 0.698

COC1CC2CCC(C)C(O)(O2)C(=O)C(=O)N2CCCCC2C(=O)OC(C(C)CC2CCC(n3cnnn3)C(OC)C2)CC(=O)C(C)C=C(C)C(O)C(OC)C(=O)C(C)CC(C)C=CC=CC=C1C (configuration not stated) (library stock concentration (final ~1000-fold dilution): 10 mM)
IRF Lucia reporter activity (RAW-Dual [3]; [4]): 0.943
IRF Lucia reporter activity (RAW-Dual [3]; agonist: LPS (TLR4) 0.1 ug/mL): 0.694

COC1CC2CCC(C)C(O)(O2)C(=O)C(=O)N2CCCCC2C(=O)OC(C(C)CC2CCC(O)C(OC)C2)CC(=O)C(C)C=C(C)C(O)C(OC)C(=O)C(C)CC(C)C=CC=CC=C1C (configuration not stated)
IRF Lucia reporter activity (RAW-Dual [2]; [5]): 1.46

CCC1/C=C(\C)CC(C)CC(OC)C2OC(O)(C(=O)C(=O)N3CCCCC3C(=O)OC(/C(C)=C/C3CCC(Cl)C(OC)C3)C(C)C(O)CC1=O)C(C)CC2OC (configuration not stated)
IRF Lucia reporter activity (RAW-Dual [2]; [5]): 1.02

COC1CC2CCC(C)C(O)(O2)C(=O)C(=O)N2CCCCC2C(=O)OC(C(C)CC2CCC(OC(=O)C(C)(CO)CO)C(OC)C2)CC(=O)C(C)C=C(C)C(O)C(OC)C(=O)C(C)CC(C)C=CC=CC=C1C (configuration not stated)
IRF Lucia reporter activity (RAW-Dual [2]; [5]): 4.11

COC1CC2CCC(C)C(O)(O2)C(=O)C(=O)N2CCCCC2C(=O)OC(C(C)CC2CCC(O)C(OC)C2)CC(=O)C(C)C=C(C)C(O)C(OC)C(=O)C(C)CC(C)C=CC=CC=C1C (configuration not stated) (library stock concentration (final ~1000-fold dilution): 10 mM)
IRF Lucia reporter activity (RAW-Dual [3]; [4]): 1.05
IRF Lucia reporter activity (RAW-Dual [3]; agonist: LPS (TLR4) 0.1 ug/mL): 2.09

COC1CC2CCC(C)C(O)(O2)C(=O)C(=O)N2CCCCC2C(=O)OC(C(C)CC2CCC(OC(=O)C(C)(CO)CO)C(OC)C2)CC(=O)C(C)C=C(C)C(O)C(OC)C(=O)C(C)CC(C)C=CC=CC=C1C (configuration not stated) (library stock concentration (final ~1000-fold dilution): 10 mM)
IRF Lucia reporter activity (RAW-Dual [3]; [4]): 0.69
IRF Lucia reporter activity (RAW-Dual [3]; agonist: LPS (TLR4) 0.1 ug/mL): 2.98

COC1CC2CCC(C)C(O)(O2)C(=O)C(=O)N2CCCCC2C(=O)OC(C(C)CC2CCC(OP(C)(C)=O)C(OC)C2)CC(=O)C(C)C=C(C)C(O)C(OC)C(=O)C(C)CC(C)C=CC=CC=C1C (configuration not stated)
IRF Lucia reporter activity (RAW-Dual [2]; [5]): 1.24

COC1CC2CCC(C)C(O)(O2)C(=O)C(=O)N2CCCCC2C(=O)OC(C(C)CC2CCC(OCCO)C(OC)C2)CC(=O)C(C)C=C(C)C(O)C(OC)C(=O)C(C)CC(C)C=CC=CC=C1C (configuration not stated)
IRF Lucia reporter activity (RAW-Dual [2]; [5]): 3.06

COC1CC2CCC(C)C(O)(O2)C(=O)C(=O)N2CCCCC2C(=O)OC(C(C)CC2CCC(OCCO)C(OC)C2)CC(=O)C(C)C=C(C)C(O)C(OC)C(=O)C(C)CC(C)C=CC=CC=C1C (configuration not stated) (library stock concentration (final ~1000-fold dilution): 10 mM)
IRF Lucia reporter activity (RAW-Dual [3]; [4]): 1.28
IRF Lucia reporter activity (RAW-Dual [3]; agonist: LPS (TLR4) 0.1 ug/mL): 2.63

CCC1/C=C(\C)CC(C)CC(OC)C2OC(O)(C(=O)C(=O)N3CCCCC3C(=O)OC(/C(C)=C/C3CCC(Cl)C(OC)C3)C(C)C(O)CC1=O)C(C)CC2OC (configuration not stated) (library stock concentration (final ~1000-fold dilution): 10 mM)
IRF Lucia reporter activity (RAW-Dual [3]; [4]): 0.715
IRF Lucia reporter activity (RAW-Dual [3]; agonist: LPS (TLR4) 0.1 ug/mL): 1.66

COC1CC2CCC(C)C(O)(O2)C(=O)C(=O)N2CCCCC2C(=O)OC(C(C)CC2CCC(n3cnnn3)C(OC)C2)CC(=O)C(C)C=C(C)C(O)C(OC)C(=O)C(C)CC(C)C=CC=CC=C1C (configuration not stated)
IRF Lucia reporter activity (RAW-Dual [2]; [5]): 0.832
